Screen size: about 310,000 compounds; about 14,000 (4.5%) showed an effect of 50% or more. Effects have a minus sign here. What follows is part of a selection rich in strong results, with near analogues and random picks from the rest.
target: human ether-à-go-go-related gene (hERG) potassium channel (human, UniProt Q12809); experiment: primary screen, population patch clamp on CHO cells stably expressing hERG; higher = less effect of the substance
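Further: peak tail current of the secondary pulse compared with the same well before compound.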

Chain of human ether-à-go-go-related gene (hERG) potassium channel (Q12809 whole entry, looked up): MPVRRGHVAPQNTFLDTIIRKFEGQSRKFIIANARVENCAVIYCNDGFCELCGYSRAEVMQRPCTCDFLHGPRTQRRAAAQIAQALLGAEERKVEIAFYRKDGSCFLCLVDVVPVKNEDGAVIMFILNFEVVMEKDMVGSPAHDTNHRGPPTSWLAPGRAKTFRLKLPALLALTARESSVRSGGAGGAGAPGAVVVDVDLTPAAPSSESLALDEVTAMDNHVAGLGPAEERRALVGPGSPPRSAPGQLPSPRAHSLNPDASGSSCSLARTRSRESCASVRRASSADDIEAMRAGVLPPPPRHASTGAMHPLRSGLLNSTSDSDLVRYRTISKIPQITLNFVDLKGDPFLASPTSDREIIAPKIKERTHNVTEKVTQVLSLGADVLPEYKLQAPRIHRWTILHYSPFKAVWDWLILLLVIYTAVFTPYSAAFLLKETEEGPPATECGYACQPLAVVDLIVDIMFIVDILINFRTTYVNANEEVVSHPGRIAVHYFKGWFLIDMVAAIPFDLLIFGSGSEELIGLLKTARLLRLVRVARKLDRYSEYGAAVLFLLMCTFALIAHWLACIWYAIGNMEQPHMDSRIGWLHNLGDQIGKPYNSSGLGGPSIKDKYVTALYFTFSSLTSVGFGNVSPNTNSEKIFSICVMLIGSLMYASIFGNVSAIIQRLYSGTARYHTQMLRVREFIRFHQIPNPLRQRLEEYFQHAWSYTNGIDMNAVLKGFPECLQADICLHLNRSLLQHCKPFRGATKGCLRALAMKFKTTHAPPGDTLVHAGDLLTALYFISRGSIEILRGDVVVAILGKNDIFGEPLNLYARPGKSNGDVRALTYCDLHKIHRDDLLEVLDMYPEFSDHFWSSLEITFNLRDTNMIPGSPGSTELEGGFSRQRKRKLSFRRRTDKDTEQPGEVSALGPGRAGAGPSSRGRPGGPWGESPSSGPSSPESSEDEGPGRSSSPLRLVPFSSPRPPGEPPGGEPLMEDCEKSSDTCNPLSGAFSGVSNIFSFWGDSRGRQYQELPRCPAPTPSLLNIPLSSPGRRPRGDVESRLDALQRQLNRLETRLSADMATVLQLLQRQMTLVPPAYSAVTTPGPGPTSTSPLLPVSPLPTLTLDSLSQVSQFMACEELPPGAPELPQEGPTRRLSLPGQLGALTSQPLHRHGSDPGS

SMILES | hERG current change (%, negative = inhibition) at 10uM
Nc1nc2ccccc2n1/N=C/c1ccc([N+](=O)[O-])s1 | -1.38%
CCn1cc(CN2CCC(Oc3ccc(C(=O)N4CCCCC4)cc3)CC2)cn1 | -5.09%
COc1cccc(NC(=O)C(NCC(C)(C)CN(C)C)c2ccccc2)c1.O=C(O)C(=O)O (stereo not drawn) | -48.4%
COc1ccc(NC(=O)C(Sc2nnc3ccccn23)c2ccccc2)cc1Cl (stereo not drawn) | -1.62%
CCCCOc1cccc(C(=O)Nc2ccccc2N2CCCC2)c1 | 5.59%
CC(=O)NCCc1nc2cc(NC(=O)c3ccc(F)cc3)ccc2n1C | 9.6%
CCOC(=O)C1CCN(S(=O)(=O)c2cccc(-c3cn4cccnc4n3)c2)CC1 | -24.7%
CCOC(=O)C1CCN(C(=O)COc2ccc(N(C)S(=O)(=O)c3ccc(OCC)cc3)cc2)CC1 | -4.08%
CCOC(=O)C1(CCCc2ccccc2)CCN(C(=O)CCCn2cncn2)CC1 | -44.1%
O=C(NCC(O)c1ccccc1)c1ccc(Cl)c(S(=O)(=O)N2CCCCC2)c1 (stereo not drawn) | 8.95%
Cc1ccccc1C(=O)c1cccn1CC(=O)N1CCCCC1 | 10.6%
Cn1c(=Nc2ccc(N3CCOCC3)cc2)ccc2ccccc21 | -47.5%
Cc1nn(CC(=O)Nc2ccc3c(c2)nc(CN2CCCC2)n3C)c(=O)c2ccccc12 | -13.4%
CN(CCOc1ccc(Cl)cc1)CC(=O)Nc1ccc(OC(F)F)cc1 | -71.4%
CCOC(=O)C1(Cc2cccc(Cl)c2)CCCN(C(=O)c2cccc(C)n2)C1 (stereo not drawn) | -1.76%
COC(=O)[C@@H]1Cc2c([nH]c3ccccc23)C(C)N1C(=O)c1ccccc1 (stereo partly drawn) | 3.27%
O=[N+]([O-])c1nn(-c2ccc3c(c2)OCCO3)n(O)c1=NC1CCN(Cc2ccccc2)CC1 | -17.8%
CCOC(=O)c1ccc(OCCOc2ccccc2C)cc1 | 24%
COC(=O)CCNCCSc1nnc(-c2ccco2)n1Cc1ccccc1.O=C(O)C(=O)O | -64.5%
O=C(c1ccc2c(c1)OCO2)N1CCc2ccccc21 | -2.34%
Cl.O=C(c1cccs1)c1coc2ccc(O)c(CN(CCO)CCO)c12 | -41%

SMILES | hERG current change (%, negative = inhibition) at 10uM
O=C(OCC(=O)N1CCN(C(=O)c2ccco2)CC1)c1cc(-c2ccc(Cl)c(Cl)c2Cl)nc2ccccc12 | 2.88%
CC1=C(C(=O)NC2CC(C)(C)Cc3c2cnn3-c2cccc(F)c2)OCCO1 (stereo not drawn) | -43.5%
CC(C)(C)c1nnc(N/N=C/c2ccccc2O)n(N)c1=O | -35%
COc1ccc(-n2c(Cc3cccn3C)nnc2SCC(=O)Nc2nc(C)cs2)cc1 | -6.16%
CCCCNc1nc(N)nc(-c2cc(Cl)ccc2O)n1 | 20.9%
N#Cc1ccc2c(c1)nnn2-c1ccccc1 | 1.85%
CCCC(C)NS(=O)(=O)c1ccccc1 (stereo not drawn) | -18.4%
C=CCNC(=O)c1cc(-c2cccnc2)nc2ccccc12 | -34.7%
CCN(CC)CCCNC(=O)C1CCN(c2ncnc3c2sc2cccc(F)c23)CC1 | -50.2%
O=C(CSc1nc2[nH]ncc2c(=O)[nH]1)NCCc1ccccc1 | 26.9%
CCCCc1cc(=O)oc2cc(C)cc(OC(C)C(=O)NCc3cccnc3)c12 (stereo not drawn) | -19.7%
Cc1cc(=O)oc2cc(OCC(=O)NCCCN3CCCC3=O)ccc12 | 29.5%
CCO[C@@H]1OC(C(=O)N2CCN(Cc3ccccc3)CC2)=C[C@H](c2cn(C(C)=O)c3ccccc23)[C@H]1CCCO | -37.9%
COc1ccccc1C(=O)Nc1ccnn1C1CCN(CCC(C)c2ccc(C)o2)CC1 (stereo not drawn) | -80.8%
CCOC(=O)N1CCN(C(=O)c2ccc(C)c(S(=O)(=O)N3CCCCC3)c2)CC1 | -46%
O=S(=O)(NCCc1ccncc1)c1ccc(F)cc1 | 12%
COc1ccc(-c2[nH]ncc2CN2CCN(C(=O)c3ccco3)CC2)cc1F | -6.81%
CC1=C(C)C(=O)N(C(C)CCc2ccccc2)C1=O (stereo not drawn) | 4.9%
CC(C(=O)N1CCc2ccccc21)N1CCc2ccccc2C1 (stereo not drawn) | -18.9%
Cc1cc(NC(=O)CN2C(=O)NC(C)(c3ccccc3)C2=O)no1 (stereo not drawn) | -55.5%
Cc1sc2nc(COC(=O)c3cccc(OC(F)F)c3)[nH]c(=O)c2c1C | 0.0335%

SMILES | hERG current change (%, negative = inhibition) at 10uM
Cc1ccc(NS(=O)(=O)c2ccc(-c3coc(C)n3)cc2)c(C)c1 | 15.6%
O=C(CN1CCN(c2ccccc2F)CC1)c1ccc2c(c1)OCO2 | -10.3%
COC(=O)c1c(NC(=O)c2ccco2)sc(C)c1C | 18.1%
O=C(NCC1CCCO1)c1cccc(Oc2ccc([N+](=O)[O-])cc2)c1 (stereo not drawn) | -73.7%
CCOC(=O)C1=CC[C@H]2c3c(c4ccccc4n3C)C[C@H]1N2C | 3.88%
CNC(=S)Nc1ccc([N+](=O)[O-])cc1 | 11.9%
Cc1ccc(C)c(OCCC(=O)OCC(=O)NC(=O)NCc2ccccc2)c1 | 4.16%
COc1ccc(NC(C)=O)cc1S(=O)(=O)N1CCN(C/C=C/c2ccccc2)CC1 | -69.3%
CCC(C)(C)n1nnnc1C(c1ccc2ncccc2c1)N1CCCCCC1 (stereo not drawn) | 6.75%
CCOc1ccc(-c2c(C(=O)N/N=C(\C)c3cccs3)nnn2-c2nonc2N)cc1 | 12.9%
Cc1ccc(-n2cc(CNCCc3ncc(C)[nH]3)c(-c3ccc(F)cc3)n2)cc1 | -47.4%
CCCCCC1CC(/C(C)=N/NC(N)=O)OC1=O (stereo not drawn) | -7.05%
Cc1ccc(S(=O)(=O)N(C)/N=C/c2ccc(C(=O)O)cc2)cc1 | -7.51%
CC(OC(=O)c1ccccc1NCc1ccco1)C(=O)Nc1ncc(Cl)cc1Cl (stereo not drawn) | 2.95%
CCn1cc(C(=O)NCCc2ccccc2)c(=O)c2cc(S(=O)(=O)N(C)C)ccc21 | 7.05%
O=C(Nc1ccncc1)C1CCN(S(=O)(=O)c2ccc(Cl)c(C(F)(F)F)c2)CC1 | -69.9%
CC(C(=O)N1CCOCC1)N1C(=O)c2cccc3cccc(c23)C1=O (stereo not drawn) | 16.6%
COc1ccc(OCCCN2CCCC(C)C2)cc1 (stereo not drawn) | -32%
COc1ccc(C(=O)N2CCC(n3c(C)nc4cc(F)ccc43)CC2)cc1OC | -69%
CCCCNc1c(-c2ccc(OC)c(SC3CCCCC3)c2)nc2cc(C)ccn12.O=C(O)C(F)(F)F | 12.6%
Cc1cc(C)cc(N/C(N)=N/c2nc(C)cc(C)n2)c1 | -50%

SMILES | hERG current change (%, negative = inhibition) at 10uM
COc1cc2c(cc1OC)CN(C(=O)COc1ccc(C#N)cc1)CC2 | -63.4%
Cc1ccc(NS(=O)(=O)c2ccc(C(=O)N3CC(C)CC(C)C3)cc2)cc1 (stereo not drawn) | -58.7%
C=CCn1c(SCC(=O)N2CCc3ccccc3C2)nc2sc(CC)cc2c1=O | -34.5%
CCOC(=O)c1ccc(CS(=O)c2ccc(Cl)cc2)o1 (stereo not drawn) | -3.47%
COc1ccc2oc(=O)cc(CN3CCOCC3)c2c1 | 18.3%
CC1(C)CC(CC(=O)O)(c2ccc(F)cc2)CCO1 (stereo not drawn) | 3.33%
O=S(=O)(Nc1ccc(N2CCOCC2)cc1)c1cc(Cl)ccc1Cl | 4.1%
CCOC(=O)C1(Cc2cccc(Cl)c2)CCCN(C(=O)c2cnn(CC)c2)C1 (stereo not drawn) | -6.39%
COc1ccc(/C=C(\NC(=O)c2ccco2)C(=O)N2CCOCC2)cc1 | 0.365%
CC(C)=CCN1CCN(Cc2cc(F)ccc2-n2nc(C)cc2C)CC1CCO (stereo not drawn) | -25%
Clc1cccc(NCc2nnc(SCc3ccccc3)o2)c1 | 3.21%
CCN(CC(=O)NCCc1ccc(Cl)cc1)Cc1nc2ccccc2c(=O)[nH]1 | -53.3%
O=C(COc1ncnc2ccccc12)Nc1cccc([N+](=O)[O-])c1 | -2.61%
Cc1ccccc1CC1(CO)CCCN(C(=O)c2cc(Cl)ccc2F)C1 (stereo not drawn) | -16.5%
Cc1c(C(=O)N2CCN(C(=O)c3ccco3)CC2)sc2nc(-c3ccc(F)cc3)cn12 | -76.9%
CCOCCCn1c(=NC(C)=O)c(C#N)cc2c(=O)n3cccc(C)c3nc21 | -41.8%
COc1ccc(CCNC(=O)c2cccc(S(=O)(=O)N3CCOCC3)c2)cc1OC | 1.15%
Br.CCCCn1c(=N)n(CC(=O)c2ccc(Br)s2)c2ccccc21 | -52.8%
O=C(c1ccc(Sc2ccc(F)cc2)c([N+](=O)[O-])c1)N1CCOCC1 | -18.5%
CC(C)(C)c1ccc(C(=O)N2CCN(CCNC(=O)C(=O)Nc3ccc(F)cc3)CC2)cc1 | -52.5%
O=C(Nc1ccc(S(=O)(=O)NCC2CCCO2)cc1)C1CC(=O)N(c2ccccc2)C1 (stereo not drawn) | 3.16%

Reference: PMC4336329 (PLoS ONE, 2015)
